The source of these data is PubChem BioAssay (NCI).

SMILES strings stand for the structures. Compounds without any hit were thinned out: in the full panel of roughly 83,000, 20% have a hit.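 Negative percent growth values reflect cell death: -40 means 40% of the cells present at the start died, and -100 means all died.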 A number with no mark means an inactive call. Calls of active or inactive are those of the source. The calls were made as follows: active = growth percent below 10; inactive = the rest.

Test systems include RPMI-8226 leukemia; OVCAR-8 ovarian; OVCAR-5 ovarian; OVCAR-4 ovarian; IGROV1 ovarian; OVCAR-3 ovarian; HS 578T breast; NCI/ADR-RES ovarian; T-47D breast; SK-OV-3 ovarian.
What all share (assay): NCI-60 one-dose screen, 48 h (100 = growth as untreated, 0 = no growth, -100 = all killed)
What all share (conditions): 10 µM unless noted

On to `O=c1oc2ccc(Br)cc2c(=O)n1-c1ccc(Br)cc1F`, for which the growth with RPMI-8226 leukemia was -13.8% (active); in the assay on OVCAR-8 ovarian, 12.3%; in the assay with OVCAR-5 ovarian it was 18.8%; in the assay on OVCAR-4 ovarian, 10.4%; in the assay with IGROV1 ovarian, 9.59% (active); with OVCAR-3 ovarian it was 8.18% (active). Besides, the figures for the growth with HS 578T breast, with NCI/ADR-RES ovarian and in the assay with T-47D breast were -5.29% (active), 2.87% (active) and -1.51% (active), respectively.

As to `COc1cc(/C=C2\CCC/C(=C\c3cc(CN4CCOCC4)c(O)c(OC)c3)C2=O)cc(CN2CCOCC2)c1O`, the growth was 19.9% with RPMI-8226 leukemia; 19% in the assay on OVCAR-8 ovarian; 34% in the assay with OVCAR-5 ovarian; 36.1% in the assay on OVCAR-4 ovarian; 50.7% in the assay with IGROV1 ovarian; 19.4% in the assay with OVCAR-3 ovarian. Besides, the growth was 55.1% in the assay on HS 578T breast, 23.3% in the assay with NCI/ADR-RES ovarian and 63.3% in the assay with T-47D breast.

Turning to `COc1cc2nc(NC3CCCC3)nc(NC3CCN(C(C)C)CC3)c2cc1OC`, the growth with RPMI-8226 leukemia is -10.7% (active); with OVCAR-8 ovarian, 89.7%; in the assay with OVCAR-5 ovarian, 107%; with OVCAR-4 ovarian, 69%; with IGROV1 ovarian it was 82%; with OVCAR-3 ovarian it was 89.4%. Further, the values for the growth with HS 578T breast, in the assay with NCI/ADR-RES ovarian and in the assay with T-47D breast were 79.6%, 101% and 17.4%, respectively.

As for `O=c1cc(-c2ccccc2)oc2cc(OCc3cn(Cc4ccc(F)cc4)nn3)cc(OCc3cn(Cc4ccc(F)cc4)nn3)c12`, the growth with RPMI-8226 leukemia was 45.6%; in the assay with OVCAR-8 ovarian it was 12.7%; with OVCAR-5 ovarian, 55.1%; in the assay with OVCAR-4 ovarian, -9.56% (active); in the assay with IGROV1 ovarian, 43.5%; in the assay on OVCAR-3 ovarian it was 21.2%. Besides, the figures for the growth in the assay with HS 578T breast, with NCI/ADR-RES ovarian and in the assay on T-47D breast were 20.9%, 70.4% and 40.6%, respectively.

`Cc1ccc(C2CC(c3ccc(Nc4nc(NCCO)nc(Nc5ccc(Cl)cc5)n4)cc3)=NN2c2cc(Cl)cc(Cl)c2)cc1` (configuration not stated): the growth was 101% in the assay with RPMI-8226 leukemia; 97.4% in the assay with OVCAR-8 ovarian; 94.2% in the assay with OVCAR-5 ovarian; 102% in the assay on OVCAR-4 ovarian; 87.8% with IGROV1 ovarian; 102% with OVCAR-3 ovarian. Further, the growth is 68.3% with HS 578T breast, 105% with NCI/ADR-RES ovarian and 94.5% in the assay on T-47D breast.

On to `S=C1NC2(c3ccccc3)CCC(=S)N2c2ccccc21` (configuration not stated), for which the growth with RPMI-8226 leukemia is 103%; in the assay on OVCAR-8 ovarian, 100%; with OVCAR-5 ovarian it was 103%; in the assay with OVCAR-4 ovarian, 105%; in the assay on IGROV1 ovarian, 106%; in the assay with OVCAR-3 ovarian, 119%. Moreover, the growth in the assay on HS 578T breast is 101%; in the assay on NCI/ADR-RES ovarian, 109%; in the assay on T-47D breast, 106%.

For `COc1ccc(C2=C(c3cccc(OC)c3)C(=O)c3ccc(C)nc3C2=O)cc1`, the growth was 47.2% in the assay on RPMI-8226 leukemia; 42.3% in the assay with OVCAR-8 ovarian; 104% in the assay with OVCAR-5 ovarian; -95.8% (active) with OVCAR-4 ovarian; 43% in the assay on IGROV1 ovarian; 7.59% (active) in the assay on OVCAR-3 ovarian. Besides, the figures for the growth in the assay with HS 578T breast, in the assay on NCI/ADR-RES ovarian and in the assay on T-47D breast were 52.5%, 17.1% and -41.4% (active), respectively.

For the molecule `COc1ccc2sc3c(NCCCN)nc4ccccc4c3c(=O)c2c1`, the growth is -6.79% (active) in the assay with RPMI-8226 leukemia; 0.199% (active) in the assay on OVCAR-8 ovarian; 82.8% in the assay with OVCAR-5 ovarian; 34.5% in the assay with OVCAR-4 ovarian; 58.6% in the assay on IGROV1 ovarian; -22.4% (active) in the assay with OVCAR-3 ovarian. Besides, the growth in the assay with HS 578T breast is 70.9%; in the assay with NCI/ADR-RES ovarian, 68.3%; with T-47D breast, -32.6% (active).

On to `Cc1cccc2c(=O)c3c(sc12)c(N1CCNCC1)nc1ccccc13`, for which the growth was 7.41% (active) in the assay with RPMI-8226 leukemia; 83.9% with OVCAR-8 ovarian; 90.2% in the assay with OVCAR-5 ovarian; 73.9% with OVCAR-4 ovarian; 33.6% in the assay on IGROV1 ovarian; 63.7% in the assay on OVCAR-3 ovarian. For the same molecule, the growth was 73% in the assay on HS 578T breast, 83.1% in the assay with NCI/ADR-RES ovarian and 86.9% in the assay on T-47D breast.

On to `COc1cc(CNC(=O)Cc2ccccc2)ccc1OCc1cn(-c2ccc(F)cc2)nn1`, for which the growth in the assay with RPMI-8226 leukemia was 89.8%; in the assay with OVCAR-8 ovarian, 95.5%; in the assay with OVCAR-5 ovarian it was 108%; in the assay with OVCAR-4 ovarian, 78.2%; in the assay with IGROV1 ovarian, 106%; in the assay with OVCAR-3 ovarian, 107%. Moreover, the growth with HS 578T breast was 99.1%; with NCI/ADR-RES ovarian it was 94.7%; in the assay with T-47D breast it was 94.7%.

As to `CC1=NCC2NC(=O)NC(C)=C12` (configuration not stated), the growth in the assay with RPMI-8226 leukemia was 100%; in the assay on OVCAR-8 ovarian, 105%; in the assay with OVCAR-5 ovarian, 97.4%; in the assay with OVCAR-4 ovarian, 106%; with IGROV1 ovarian, 97%; in the assay with OVCAR-3 ovarian, 105%. Also, the figures for the growth in the assay with HS 578T breast, in the assay with NCI/ADR-RES ovarian and with T-47D breast were 93.6%, 106% and 113%, respectively.

Take `Fc1ccc(Oc2ccc(Nc3ncnc4onc(-c5ccccc5)c34)cc2)cc1`: the growth is 113% with RPMI-8226 leukemia; 95.5% in the assay with OVCAR-8 ovarian; 101% in the assay with OVCAR-5 ovarian; 102% with OVCAR-4 ovarian; 87.6% with IGROV1 ovarian; 109% in the assay with OVCAR-3 ovarian. In addition, the growth in the assay on HS 578T breast is 96.6%; in the assay with NCI/ADR-RES ovarian, 101%; in the assay on T-47D breast it was 94.5%.

For `COc1cc(-c2c3c(c(Br)n2Cc2ccccc2)-c2nc(N)sc2CC3)cc(OC)c1OC`, the growth in the assay on RPMI-8226 leukemia is 71.9%; in the assay with OVCAR-8 ovarian, 89.2%; in the assay on OVCAR-5 ovarian, 107%; with SK-OV-3 ovarian, 107%; in the assay with IGROV1 ovarian, 110%; with OVCAR-3 ovarian it was 95.6%. For the same molecule, the results for the growth with HS 578T breast, with NCI/ADR-RES ovarian and with T-47D breast were 80%, 87.4% and 63.8%, respectively.
